Test [1] concerns HaCat. In words: Cytotoxic Profiling of Annotated Libraries Using Quantitative High-Throughput Screening (AID 1296008). Conditions: Five cell lines viability, CellTiter-Glo ATP luminescence, 48-72 h; max response: stronger effect = lower value. The essentials:
(§1)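 Cytotoxicity was measured as CellTiter-Glo ATP luminescence, read after 10 min at room temperature. Compound treatment of the cells lasted 48 or 72 hr at 37 degrees Celsius in a qHTS format.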
For orientation: ATP-based viability assays read luminescence as a measure of living cells.

In test [2] the test system is NIH3T3. Described as above. Conditions: Five cell lines viability, CellTiter-Glo ATP luminescence, 48-72 h; max response: stronger effect = lower value. The method, boiled down: as §1
The next test deals with HEK293T. In words: qHTS assay to identify novel small-molecules to repurpose for Merkel cell carcinoma treatment (AID 1296009). Conditions: MCC and control cell lines, CellTiter-Glo viability, 72 h; at 44.8 µM (top of the series) unless noted. The method, boiled down: (§2)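 72 hr, 37 degree celsius; NPC 8-pt / MIPE 11-pt dose response; compound pinned in DMSO; CellTiter-Glo, 10 min RT, luminescence; normalized to no-cell and DMSO controls.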
Background: qHTS replaces the single test concentration by a dilution series.

The test system of another test is MCC-13. Described as above. Conditions: MCC and control cell lines, CellTiter-Glo viability, 72 h; series mostly up to 46 µM. The method, boiled down: as §2
A further test has as its system MCC-26. The test is described as above. Conditions: MCC and control cell lines, CellTiter-Glo viability, 72 h; series mostly up to 46 µM. The essentials:
as §2

In a further test the test system is MKL-1. The test is described as above. Conditions: MCC and control cell lines, CellTiter-Glo viability, 72 h; series mostly up to 46 µM. The method, boiled down: as §2
The next test concerns MKL-2. The description is as above. Conditions: MCC and control cell lines, CellTiter-Glo viability, 72 h; series mostly up to 46 µM. The method, boiled down: as §2
The subject of the next test is KB-3-1. As to the kind of experiment: Cytotoxic Profiling of Annotated Libraries Using Quantitative High-Throughput Screening (AID 1296008). Conditions: Five cell lines viability, CellTiter-Glo ATP luminescence, 48-72 h; max response: stronger effect = lower value. The essentials: as §1
In test [3] the test system is HACAT. In words: qHTS assay to identify novel small-molecules to repurpose for Merkel cell carcinoma treatment (AID 1296009). Conditions: MCC and control cell lines, CellTiter-Glo viability, 72 h; series mostly up to 44.8 µM. The essentials:
as §2

The test system of test [4] is NIH3T3. The test is described as above. Conditions: MCC and control cell lines, CellTiter-Glo viability, 72 h; at 44.8 µM (top of the series) unless noted. The method, boiled down:
as §2

The structures appear in SMILES notation. Several values for one entry are separate records, joined by “and”; a condition that tells them apart may be missing. Equal values may be shown once. Records with an inconclusive call do not appear. Some compounds were tested as several samples or in several runs, with calls that do not always agree. A number with no mark means an inactive call. Activity calls are given as the source filed them. Calls come from the whole dose curve; as a rule, active = well fitted inhibition curve with a large enough effect; inconclusive = small, poorly fitted or top-dose-only effect; inactive = flat fitted curve, though single readings scatter.
% is set by controls: 0 for no effect and ±100 for the full control effect; potency is the fitted concentration of half-maximal effect.
Note: nearly all actives have a fitted effect of over 60% in size.

Take `CCOCCOC(=O)/C=C/c1ccc(OC)cc1`: the max response with HaCat [1] is -19.2%; in the test with NIH3T3 [2], -3.67%. In addition, the call with HEK293T, in the test on MCC-13 and in the test with MCC-26 was inactive. Besides, the Potency result in the test with MKL-1 and with MKL-2 was “inactive” throughout.

As for `Cc1ccc(-c2c(C(=O)CF)n(CCCO)c3ncnc(N)c23)cc1`, the max response is 4.6% with HaCat [1] and 4.56% with KB-3-1. In the test on HEK293T, the molecule was called inactive.

On to `CN1CCN(c2ccc(C(=O)Nc3n[nH]c4ccc(Cc5cc(F)cc(F)c5)cc34)c(NC3CCOCC3)c2)CC1`, for which the Potency in the test with HaCat [1] was 18.4 µM (active) and 14.8 µM (active); in the test on NIH3T3 [2] it was 10.5 µM (active).

Turning to `CCN(Cc1cccnc1)C(=O)CN(c1ccc(OC)nc1)S(=O)(=O)c1ccccc1C`, the result in the test on HaCat [1], in the test on NIH3T3 [2], in the test with HEK293T and in the test with NIH3T3 [4] was inactive. The Potency result in the test with HACAT [3] was “inactive”.

As for `O=C(CO)[C@@H](O)[C@H](O[C@@H]1O[C@H](CO)[C@H](O)[C@H](O)[C@H]1O)[C@H](O)CO`, the max response in the test on HaCat [1] was -14%; in the test on KB-3-1 it was 5.5%. In addition, the result in the test on HEK293T was inactive.

Regarding `c1ccc(-c2csc(N3CCOCC3)n2)cc1`, the max response with HaCat [1] was -7.34%; in the test on KB-3-1, 8.26%. Moreover, in the test on HEK293T, the molecule was called inactive.

As to `Nc1ccccc1N`, the max response in the test with HaCat [1] was 3.79%; in the test with KB-3-1 it was -4.37%. The result in the test with MCC-26 was inactive.

For the molecule `C[C@H]1Oc2cc(cnc2N)-c2c(nn(C)c2C#N)CN(C)C(=O)c2ccc(F)cc21`, in the test with HaCat [1], the max response was -103%. For the same molecule, in the test with NIH3T3 [2], the Potency is 13.2 µM (active) and the max response was -87.5%.

As for `CNC(=O)c1ccccc1Nc1cc(Nc2ccc(N3CCOCC3)cc2OC)ncc1C(F)(F)F`, in the test on KB-3-1, the max response was -12.1%.

With `Cc1ccc(N)cc1O`, in the test on HaCat [1], the outcome was inactive. Moreover, the max response in the test on KB-3-1 is -6.12%. Also, in the test on HACAT [3], the Potency entry was “inactive”. The Potency in the test on MKL-1 and with MKL-2 was 6.11 µM (active) each time.

On to `CCCCCCOc1cc2c(cc1N(C)c1ncc(C(=O)O)cn1)C(C)(C)CCC2(C)C`, for which the result in the test with HaCat [1], with NIH3T3 [2] and in the test on NIH3T3 [4] was inactive. Moreover, the Potency entry in the test with HACAT [3] is “inactive”.

Turning to `C[C@@H]1CCC2C(C)(C)[C@H](O)CC[C@]2(C)[C@@]12Cc1c(O)cc3c(c1O2)CN([C@@H](CCC(=O)O)C(=O)O)C3=O` (some centres not stated), the molecule was called inactive with HaCat [1]. Further, the max response with KB-3-1 was 6.48%. In addition, in the test on HACAT [3], the Potency result is “inactive”. Moreover, the outcome in the test with HEK293T is “inactive [at 17.4 µM]”.

With `Cn1cncc1C(N)(c1ccc(Cl)cc1)c1ccc2c(c1)c(-c1cccc(Cl)c1)cc(=O)n2C` (configuration not stated), the Potency in the test on KB-3-1 is 16.4 µM (active).

On to `COC1/C=C/C(C)(O)C(SCC(N)C(=O)O)CC(=O)OC(C)C(C)CC/C=C/1C` (configuration not stated), for which, in the test with HaCat [1], the result was inactive. Moreover, the max response in the test with KB-3-1 is 0.268%. Besides, the Potency entry with HACAT [3] was “inactive”. Besides, in the test with HEK293T, the outcome is “inactive [at 17.4 µM]”.

Regarding `CCC(C)C(=O)OC1CC(O)C23C4OCC5(C(O)CC2C1(C)C(O)O4)C3C(=O)CC1(C)C(c2ccoc2)CC2OC215` (configuration not stated), the Potency in the test on KB-3-1 is 1.78 µM (active).

For the molecule `CCNC(=O)Nc1ncc(-c2cc(-c3c(C)cc(OC)cc3C)nc(-c3cnccn3)n2)s1`, the call in the test on HaCat [1] and with HEK293T was inactive. For the same molecule, the max response in the test with KB-3-1 was 1.64%. In addition, the Potency result in the test on HACAT [3] was “inactive”.

On to `O=C1C=CC2OC(c3ccccc3)C(O)C2O1` (configuration not stated), for which the result with HaCat [1] was inactive. Moreover, the max response in the test with KB-3-1 was -14.2%. For the same molecule, the Potency result in the test with HACAT [3] was “inactive”.

In the case of `CNC(=O)c1ccccc1Nc1nc(Nc2ccc3c(c2OC)CCC[C@@H](N2CCN(CCO)CC2)C3)ncc1Cl`, the Potency in the test with KB-3-1 was 13 µM (active).

`CC1CCCCN1S(=O)(=O)c1ccc(N2CCCC2=O)cc1` (configuration not stated): the max response was -10.9% with HaCat [1] and -2.83% in the test on KB-3-1. The molecule was called inactive with HEK293T.

As to `CC(C)[C@@H](CS(=O)(=O)C(C)C)N1C(=O)[C@@](C)(CC(=O)O)C[C@H](c2cccc(Cl)c2)[C@H]1c1ccc(Cl)cc1`, the max response in the test on HaCat [1] was -29%. Further, the Potency in the test on NIH3T3 [2] is 6.51 µM (active) and 7.41 µM (active).

In the case of `O=C(N/N=C/c1ccc(O)c(O)c1)c1cc2ccccc2cc1O`, the max response was -0.414% in the test on HaCat [1] and 7.95% in the test on KB-3-1. Moreover, the outcome in the test with HEK293T was “inactive [at 17.4 µM]”.

As to `Cc1ccccc1NC(=O)Nc1ccc(CC(=O)N(C)[C@@H](CC(C)C)C(=O)NCC[C@H](NC(=O)[C@@H]2CCCN2S(=O)(=O)c2cc(Cl)cc(Cl)c2)C(=O)O)cc1`, the call in the test with HaCat [1] was inactive. For the same molecule, the max response in the test on NIH3T3 [2] is -5.85%. The Potency result in the test on HACAT [3] was “inactive”. In addition, the outcome in the test with HEK293T was “inactive [at 17.4 µM]”.

In the case of `Cc1cccc(-c2[nH]c(Cc3cccc(C(N)=O)c3)nc2-c2ccc3nccnc3c2)n1`, the outcome with HaCat [1] and with HEK293T was inactive. In addition, the max response in the test on KB-3-1 was -5.51%. In addition, in the test on HACAT [3], the Potency entry was “inactive”.

On to `O=C(O)c1ccccc1NCCc1ccccc1`, for which the result in the test with HaCat [1], with MCC-13 and with MCC-26 was inactive. The max response in the test on NIH3T3 [2] was 2.83%. Besides, the Potency entry in the test on HACAT [3], with MKL-1 and with MKL-2 was “inactive” each time.

As to `C=C1C[C@@]23CCC4[C@@](C)(CCC[C@@]4(C)C(=O)OC)C2CC[C@@H]1C3` (some centres not stated), the molecule was classed as inactive in the test with HaCat [1] and in the test on HEK293T. Also, the max response with NIH3T3 [2] was 0.656%. In addition, the Potency entry with HACAT [3] was “inactive”.

For the molecule `O=C(O)c1c(O)c(-c2ccccc2)nc2ccccc12`, the molecule was called inactive in the test with HaCat [1], with NIH3T3 [2], with MCC-13, in the test on MCC-26 and in the test on NIH3T3 [4]. In addition, the Potency result in the test on HACAT [3], in the test with MKL-1 and in the test with MKL-2 was “inactive” in each case.

For the origin of these results see PubChem BioAssay (NCATS).
